From PubChem
Cruzain Triton: qHTS Assay for Promiscuous and Specific Inhibitors of Cruzain (with detergent). Cruzipain (Trypanosoma cruzi), P25779. 200,000 compounds, 0.43% hits. AID 1478, 2009. purified cruzain, Z-FR-AMC fluorescence, 0.01% Triton. Potency, µM, for the others: max response, negative = inhibition, most hits filed as inhibitors;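 note: plate controls were neutral wells for no effect and buffer without enzyme for full effect; nearly all actives have a fitted effect of over 40% in size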
Target sequence (P25779 123-467 limits assumed): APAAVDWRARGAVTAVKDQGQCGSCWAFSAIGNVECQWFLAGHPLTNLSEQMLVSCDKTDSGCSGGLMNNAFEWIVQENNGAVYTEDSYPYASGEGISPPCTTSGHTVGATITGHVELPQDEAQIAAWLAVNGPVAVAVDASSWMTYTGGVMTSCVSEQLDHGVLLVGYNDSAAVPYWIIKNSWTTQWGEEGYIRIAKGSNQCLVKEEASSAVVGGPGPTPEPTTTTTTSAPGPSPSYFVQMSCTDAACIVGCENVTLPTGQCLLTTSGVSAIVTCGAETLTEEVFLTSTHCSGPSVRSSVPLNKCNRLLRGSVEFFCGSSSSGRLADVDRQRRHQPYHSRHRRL
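Read-out: AMC fluorescence (360 nm excitation, 450 nm emission), four reads over 2 min, first-to-third difference used. Conditions: cruzain 1.5 nM, Z-FR-AMC 2 uM, pH 5.5 acetate, 5 mM DTT, 0.01% Triton X-100.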
Cruzain inh noDet: qHTS Assay for Promiscuous and Specific Inhibitors of Cruzain (without detergent); AID 1476, 2009; Cruzipain (Trypanosoma cruzi), P25779; purified cruzain, Z-FR-AMC fluorescence, no detergent; Potency, µM, for the others: max response, negative = inhibition, actives largely listed as inhibitors; 200,000 compounds, 2.3% hits;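 note: plate controls were enzyme without inhibitor for no effect and buffer without enzyme for full effect; nearly all actives have a fitted effect of over 40% in size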
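Detergent-free condition (0.00005% Triton X-100) in acetate buffer pH 5.5 with DTT. 1.5 nM enzyme and compound were pre-mixed 15 min, then 2 uM Z-FR-AMC substrate added; reaction progress from fluorescence change between first and third reads (60 s).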
Starred values were filed as active, the others as inactive; u = inconclusive; ! = not confirmed by another sample. In the library only some 2.6% were active in any assay of this set; here they are far more common. Calls come from the whole dose curve; as a rule, active = well fitted curve in the direction sought with a large enough effect; inconclusive = small, poorly fitted or top-dose-only effect, or another doubt; inactive = no such curve, though single readings can be large; an effect the other way counts as inactive or inconclusive. Potency is the fitted concentration of half-maximal effect.

SMILES | Cruzain Triton | Cruzain inh noDet
COC(=O)c1ccc(NC(=O)CNC(=O)C2CCCCC2)cc1 | 5% | 1%
CCc1nnc(NS(=O)(=O)c2ccc(NC(=S)NC(=O)/C=C/c3ccc(OC)cc3)cc2)s1 | 22µM* | -17%
COc1ccc(NC(=O)CSc2nc3c(c(=O)[nH]2)CN(Cc2ccccc2)CC3)cc1Cl | -9% | 2%
O=C(NCCc1ccc(Cl)cc1)c1cc2c(s1)-c1ccccc1OC2 | -22% | u
CC(C)c1ccc(C2=NC(c3ccncc3)=Nc3ccc(F)cc3N2)cc1 | -7% | 5%
CCOC(=O)c1ccc(NC(=O)CC2S/C(=N/N=C/c3c[nH]c4ccccc34)NC2=O)cc1 (stereo unspecified) | -2% | u
COc1ccc(Br)cc1CNC(=O)C1CCN(c2nnc(-n3cccc3CNc3ccc(C)cc3)s2)CC1 | -2% | 32µM*
CN1/C(=C\C(=O)c2cccs2)C(C)(C)c2ccccc21 | -10% | 10%
O=C(Nc1c(C(=O)N2CCN(c3ccccc3)CC2)oc2ccccc12)c1ccccc1F | -3% | -14%
O=C(Nc1ccc(N2CCCCC2)cc1)c1ccccc1 | -1% | -6%
CC(C)NC(=O)COC(=O)CNC(=O)c1cc(Cl)cc([N+](=O)[O-])c1 | 7.9µM* | 7.9µM*
CC(=O)Nc1ccc(OC(=O)c2cc3cc(Br)cc(Br)c3oc2=O)cc1 | -1% | 20µM*
[S-]C(=Nc1ccc(Cl)cc1)N[n+]1ccccc1 | 20µM* | 7.9µM*
Cc1ccc(Cl)cc1N1CCN(C(=O)C2CCN(S(=O)(=O)c3c(C)noc3/C=C/c3ccccc3F)CC2)CC1 | -2% | 6.3µM*
COc1ccc(C)cc1NC(=O)c1cc2c(=O)n3cccc(C)c3nc2s1 | -2% | -11%
CCc1ccc(NCc2cc3cc4c(cc3n(CC(=O)Nc3ccc(OC)cc3)c2=O)OCO4)cc1 | -3% | 2%
COc1ccc(-c2nc(-c3ccccc3)c(NC(C)C)o2)cc1 | 0% | -11%
COc1cccc(NC(=O)c2oc3ccccc3c2NC(=O)c2ccc(C(F)(F)F)cc2)c1 | -1% | u
COc1ccc(-c2c(C#N)c(SCC(=O)Nc3ccc(C)cc3)nc(C)c2C(=O)Nc2ccccc2)cc1 | -2% | -17%
COc1ccc(N2CCN(C(=O)c3ccc4nc(N5CCC(C)CC5)sc4c3)CC2)cc1 | -4% | 13%
O=C(Nc1ccc(OC(F)F)c(Cl)c1)Nc1ccc2c(c1)OCO2 | 6% | u
COC(=O)c1c(NC(=O)CSc2nc3ccccc3c(=O)n2-c2ccccc2)sc(C)c1C | -3% | 13µM*
C[C@@H](C(=O)Nc1ccc2ccccc2c1)[C@H]1C[C@]1(C)[C@H](NC(=O)Oc1ccc(F)cc1)c1ccccc1 | 1% | 16µM*
CCCc1nc2ccccc2n1CCOc1ccccc1 | -6% | 0%
Cc1ccc(C(C)C)c(OCc2ccc(C(=O)Nc3ccc(S(N)(=O)=O)cc3C)o2)c1 | -27% | u
SMILES | Cruzain Triton | Cruzain inh noDet
CCOc1cc(-c2ccc(N)c(OCC)c2)ccc1N | -8% | 25µM*
Cc1cc(C)c(-c2cc(NC(=O)CSc3nncn3C)n(-c3ccccc3)n2)cc1C | -3% | u
Cc1ccc2nc(-c3ccc(NC(=O)CSc4ccccc4)cc3)[nH]c2c1 | 10µM* | u
CCOC(=O)c1ccccc1NC(=O)c1sc2ncn(CC)c(=O)c2c1C | -2% | -13%
CCOc1ccc(S(=O)(=O)NCC(c2ccco2)S(=O)(=O)c2cccs2)cc1 (stereo unspecified) | -5% | -3%
CCOC(=O)c1c(C#N)c(SCC(=O)Nc2ccc(OC)cc2)nc2c1CN(CC)CC2 | -3% | 25µM*
Cc1ccc(OCc2nnc(NC(=O)c3ccco3)s2)cc1 | -1% | -11%
O=C(CCN1C(=O)/C(=C/C=C/c2ccccc2)SC1=S)Nc1nc2ccccc2s1 | -8% | 7.9µM*
O=C(CSc1nnc(SCc2cccc3ccccc23)s1)c1ccc2c(c1)OCO2 | -2% | 25µM*
COc1cc2nc(NCCc3ccc(Cl)cc3)n3nc(-c4ccccc4)nc3c2cc1OC | 0% | 0%
COC(=O)CSc1nc2c(c(-c3ccco3)c1C#N)CCCC2 | 28µM* | 20µM*
O=C(NCc1ccc2c(c1)CCN2C(=O)c1ccc(F)cc1)c1ccc(Br)o1 | 1% | -2%
CCCOc1ccc(/C=C/C(=O)Nc2ccc([N+](=O)[O-])cc2C)cc1 | 2% | 25µM*
Cc1cc2oc(=O)cc(-c3ccccc3)c2c(C)c1-c1ccc(N(C)C)cc1 | 1% | 14µM*
COc1ccc(-c2cn3nc(N4CCC(C(=O)Nc5cccc(Cl)c5)CC4)sc3n2)cc1 | -1% | u
CCCCCOc1ccccc1CN1C(=O)C(=O)c2cc(C)ccc21 | -1% | 0%
COc1ccc2c3c([nH]c2c1)C(C)=NCC3 | -3% | 10µM*!
COC(=O)c1cccc(-n2nnnc2SCC(=O)Nc2nc3c(s2)CCCC3)c1 | -2% | u
CCOc1ccc2nc(N3CCCC(C(=O)NCCc4ccc(OCC)c(OCC)c4)C3)sc2c1 (stereo unspecified) | -3% | 22%
COc1ccccc1C(=O)Nc1ccc2oc(-c3cccc4c(Br)cccc34)nc2c1 | -4% | 1.3µM*
O=C(Nc1nnc(COc2ccc(Cl)cc2)s1)c1ccc([N+](=O)[O-])cc1 | 4% | -9%
Cc1cccc(CN2C(=O)c3ccccc3Sc3ccc(C(=O)NCCc4ccccc4)cc32)c1 | 1% | u
O=C1CC(c2ccccc2Cl)Cc2c1cnn2-c1nc2ccccc2s1 (stereo unspecified) | -4% | 13µM*
Cc1cc(N2CCN(S(=O)(=O)c3ccccc3)CC2)c2ccccc2n1 | 0% | 9%
O=C(Cn1c(=O)n(Cc2ccc(C(=O)NCc3ccc4c(c3)OCO4)cc2)c(=O)c2ccccc21)Nc1cccc(Cl)c1 | -1% | 4µM*
CC(/C=C1\SC(=O)N(CC(=O)Nc2ccc(O)cc2)C1=O)=C\c1ccccc1 | 0% | 13%
CCOc1ccc(S(=O)(=O)c2c(C(=O)c3ccccc3)cnc3cc4c(cc23)OCCO4)cc1 | -6% | 32µM*
Cc1cc(C)nc(NC(=NCCc2c[nH]c3ccccc23)NC(=O)Nc2ccc(Cl)c(Cl)c2)n1 | -2% | 7.9µM*
Cc1nn(C(=O)c2cccc(F)c2)c(C)c1S(=O)(=O)N1CCCCCC1 | -1% | -1%
CSc1ccc(CCNC(=O)Cn2ncc3c(=O)oc4ccc(C)cc4c32)cc1 | -2% | -1%
